This passage reports Percent Effect results from ChEMBL document CHEMBL3988442, “University of Dundee, Small-Polar-MMV Screening Library” (2021).

The assay has as its target AMP-activated protein kinase, AMPK (Homo sapiens) (UniProt P54646+O43741+P54619+Q9UGJ0+Q9Y478+Q13131+Q9UGI9). Put plainly: AMP-dependent Kinase enzyme assay. An in vitro enzyme assay that detects ADP turnover that is directly proportional to AMPK activity. This uses naive AMPK that is activated during the assay with MK-8722. In kind it is functional. Also noted: scale not given: direction of the effect not stated beside the values. As to conditions: 30 µM.

On to `CC(C)N(Cc1ccc(C(=O)O)o1)C(C)C`, for which the Percent Effect turned out to be 2.21%. The result for `CSC1(CNC(=O)NCc2sccc2C)CCOCC1` reads -1.64%. As for `O=C(c1ccc(=O)[nH]c1)N1CCC(Oc2cccc(C(F)(F)F)c2)CC1`, the Percent Effect was -3.39%.

In the case of `O=C(NCc1ccnc(OCC2CC2)c1)C1COc2ccccc2O1` (stereo unspecified), the Percent Effect was determined as 1.5%. The result for `C=C(C)CN(CC)C(=O)Nc1ccccc1CN(C)C(C)=O` reads -1.91%. On to `O=C(COc1cc(Cl)cc(Cl)c1)NCc1nncn1C1CC1`, for which the Percent Effect is -6.22%. The value for `CCN(CC)S(=O)(=O)NC1CCN(c2ccc(OC)cc2)CC1` was 9.49%; that for `C[C@@H]1CN(c2cccnn2)CC[C@@]1(O)C1CCOCC1` was 2.06%; that for `CCSc1cc(C(=O)N(CC(F)F)C(C)C)ccn1` was 2.16%.

As to `O=C(c1cncc(NCC2COc3ccccc3C2)n1)N1CCOCC1` (stereo unspecified), the Percent Effect amounted to 7.56%. The result for `COc1cccc(CN(C)Cc2[nH]c3ccccc3c2C)c1O` reads -44.5%.

For the compound `CS(=O)(=O)N1CCC(CNc2cc(Cl)ccc2C#N)CC1`, the Percent Effect turned out to be 7.86%. On to `COCc1ncc(CN2CCC3(CCNCC3)CC2)cn1`, for which the Percent Effect was -3.83%. The value for `CN1CCN(C2CCN(Cc3cn4ccccc4n3)CC2)C1=O` was 41.9%; that for `CC1CCN(CCNC(=O)c2sccc2C2CC2)CC1` was 5.67%; that for `Cc1cncc(C2CCN(Cc3ccncc3)CC2)n1` was 7.85%. As to `COCCN(C)C(=O)NCCc1coc(-c2ccc(C)cc2)n1`, the Percent Effect is -3.83%. The value for `CS(=O)(=O)CC1(CNc2cc(C#N)c3cc(Cl)ccc3n2)CC1` was -0.595%; that for `Cc1cnn(Cc2cccc(OCC(N)=O)c2)c1` was -0.231%.

On to `CCC(C)C(=O)Nc1ccc(CCN2CCOCC2)cc1` (stereo unspecified), for which the Percent Effect was 11.3%. The result for `CC(C)c1noc(C(C)N2CCC(c3nc4ccccc4o3)CC2)n1` (stereo unspecified) reads 0.506%; that for `CC(C)c1nnc(CN2CCCc3ccc(S(N)(=O)=O)cc32)o1`, 0.503%. The value for `CN(C)CC(=O)N1CCN(c2cc(N3CCCC3CO)ncn2)CC1` (stereo unspecified) was -7.31%. `CC1CCN(CC(=O)N(C)CCc2noc(C3CC3)n2)C1=O` (stereo unspecified): the Percent Effect was -1.6%. Turning to `COC(=O)CC1CN(Cc2ccn(-c3ccc(F)cc3)n2)CCO1` (stereo unspecified), the Percent Effect is -6.96%. The result for `Cc1nc2n(n1)CC(NCc1c(Cl)ccc3cccnc13)CC2` (stereo unspecified) reads 11.7%; that for `O=C(c1ccc2[nH]cnc2c1)N1CCC(COc2ccccn2)CC1`, -1.03%; that for `COC1CCCOC12CCN(C(=O)NCc1ccco1)CC2` (stereo unspecified), 13%. Consider `CCN(CC)S(=O)(=O)N1CCCC(c2ncc3c(n2)CCN(C)C3)C1` (stereo unspecified), for which the Percent Effect is -4.24%.

As for `CC(C)(C)C(=O)N1CCCC1(C(=O)N1CCCC1)c1cnccn1` (stereo unspecified), the Percent Effect was -4.87%.

Consider `NC(=O)CCn1ccc(NCc2cc(F)ccc2Br)n1`, for which the Percent Effect is -0.0146%. The result for `Cc1ncccc1C(=O)Nc1cccc(Cn2ccccc2=O)c1` reads 3.58%. For the compound `CC(C)(CNC(=O)c1ccc(Cl)o1)NC(=O)OC(C)(C)C`, the Percent Effect was -2.97%. The value for `CCOC(=O)c1n[nH]cc1CN1CCCC(N(C)Cc2ccccc2)C1` (stereo unspecified) was -0.954%; that for `CC(C(=O)NCC(C)(C)c1ccc2c(c1)OCCO2)n1cncn1` (stereo unspecified) was 11.3%. As for `Cc1ccccc1SCC(=O)N[C@H]1CC[C@H](n2cnnc2)CC1`, the Percent Effect was 1.98%. The value for `OC1CCCN(Cc2cn(CC3CCN(C4CCSCC4)CC3)nn2)C1` (stereo unspecified) was 8.15%; that for `Cc1cc(C(=O)N(C)C2CCS(=O)(=O)C2)c2ccc(F)cc2n1` (stereo unspecified) was -7.82%; that for `Cc1ccc(CNCc2cccc(NC(=O)CCN3CCOCC3)c2)s1` was -4.09%. The value for `Cc1ccc(CNC(CCO)C2CCCCC2)nc1` (stereo unspecified) was 2.17%.

As for `COc1ccc(-c2cnc(CN(CC(N)=O)C3CCCC3)o2)cc1`, the Percent Effect was -2.59%.

Turning to `CC1(NC(=O)CNC(=O)C(C)(C)C)CCc2ccccc2C1` (stereo unspecified), the Percent Effect came to 7.71%. The result for `OCCOCCNCC1(c2ccc(F)cc2)CCOC1` (stereo unspecified) reads -5.55%; that for `COc1ccc(Br)c(NC(=O)NCc2ncnn2C)c1`, -1.33%. The result for `COc1cccc(-c2nc(CNCc3cccnc3)cs2)c1` reads -1.6%; that for `Cn1nccc1-c1cccc(CC2CCN(S(C)(=O)=O)C2)n1` (stereo unspecified), 8.3%; that for `O=C(CCc1nc(-c2cccnc2)no1)NCC1CCN(C2CC2)C1` (stereo unspecified), -2.6%. The result for `Cc1nc(C)c(C(=O)N2C[C@@H](C(=O)O)[C@H](C3CC3)C2)s1` reads 7.29%; that for `O=C(C1CCCO1)N1CCC(Cn2cc(C3CCCC3)nn2)CC1` (stereo unspecified), 3.98%.

In the case of `OCCc1ncnn1Cc1cccc(Cl)c1`, the Percent Effect stood at 32.2%.

In the case of `O=c1[nH]c2ccc(S(=O)(=O)N(CCO)Cc3ccncc3)cc2[nH]1`, the Percent Effect is 15.8%. The result for `CCn1nc(C)cc1C(=O)OCC1CC(=O)N(Cc2ccccc2)C1` (stereo unspecified) reads 38.6%. The result for `c1ccc(-c2cc(CN3CCCCCC3c3ccco3)on2)nc1` (stereo unspecified) reads 8.41%. The value for `COc1ccccc1CN1CCC(c2nccc(C)n2)C1` (stereo unspecified) was -3.97%. Take `CCc1cc(=O)[nH]c(-c2ccc(NC(CO)CC(C)C)nc2)n1` (stereo unspecified): the Percent Effect turned out to be 4.58%.

As to `COc1ccc([C@@H]2CN(C(=O)CCCc3cn[nH]c3)C[C@H]2N(C)C)cc1`, the Percent Effect was found to be 2.77%.
